PubChem BioAssay (EPA / NIEHS)
Values joined by “and” are separate entries in the source; they are usually repeats but may differ in a detail not shown here. Identical values can stand only once. Results filed as inconclusive are left out. A structure can be active in one record and inactive in another. Active and inactive are the calls of the source. The calls were made as follows, unless noted: active = hit-call score of the fitted dose curve at least 0.9, where 1 is the maximum; inconclusive = response in the unintended direction; inactive = score below 0.9.

Columns and labels:
[1] = BSK_4H_Eotaxin3: BioMAP Diversity Plus: 4H Assay for Eotaxin 3 Biomarker Activity (AID 2283000; active = hit-call score of the fitted dose curve at least 0.9, where 1 is the maximum; inactive = score below 0.9); settings: primary human endothelial cells (HUVEC); actives raise or lower the signal
Method in brief: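 Chemicals were added to human umbilical vein endothelium cultures, and Eotaxin-3 was quantified by ELISA at 24 h. Values were derived by bidirectional fitting with DMSO serving as negative control and activity baseline.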

[2] = biological target: human Peroxisome Proliferator-activated Receptor alpha (PPARa), PPARA (gene 5465) (UniProt Q07869); assay: ATG_PPARa_TRANS: Attagene TRANS-FACTORIAL HepG2 Assay for human Peroxisome Proliferator-activated Receptor alpha (PPARa) (AID 2283001);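 as to AC50: potency for gain of reporter signal over DMSO so agonist or activator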
human Peroxisome Proliferator-activated Receptor alpha (PPARa), PPARA (gene 5465), sequence (Q07869 whole entry, looked up, the tested form may be a part): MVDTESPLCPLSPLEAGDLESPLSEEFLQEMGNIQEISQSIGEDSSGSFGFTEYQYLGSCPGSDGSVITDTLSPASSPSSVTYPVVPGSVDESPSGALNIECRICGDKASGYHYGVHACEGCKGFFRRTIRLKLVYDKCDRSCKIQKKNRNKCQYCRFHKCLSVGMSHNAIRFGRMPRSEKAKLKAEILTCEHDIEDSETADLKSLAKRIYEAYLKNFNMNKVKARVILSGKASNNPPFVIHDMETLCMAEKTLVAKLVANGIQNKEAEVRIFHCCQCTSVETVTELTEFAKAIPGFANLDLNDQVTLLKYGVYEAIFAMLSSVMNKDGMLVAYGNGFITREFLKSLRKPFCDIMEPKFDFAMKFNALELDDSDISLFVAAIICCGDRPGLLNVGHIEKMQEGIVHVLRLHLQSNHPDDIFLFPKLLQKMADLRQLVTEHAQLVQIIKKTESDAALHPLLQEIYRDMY
Method in brief: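 Reporter transcripts quantified by RT-PCR plus capillary electrophoresis after 24 h treatment, fitted upward relative to DMSO. Cells: human HepG2 transiently carrying multiple GAL4-UAS reporter units driven by NR-Gal4 chimeras.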

[3] = biological target: human Peroxisome Proliferator-activated Receptor delta (PPARd), PPARD (gene 5467) (UniProt Q03181); assay: ATG_PPARd_TRANS: Attagene TRANS-FACTORIAL HepG2 Assay for human Peroxisome Proliferator-activated Receptor delta (PPARd) (AID 2283002)
human Peroxisome Proliferator-activated Receptor delta (PPARd), PPARD (gene 5467), sequence (Q03181 whole entry, looked up): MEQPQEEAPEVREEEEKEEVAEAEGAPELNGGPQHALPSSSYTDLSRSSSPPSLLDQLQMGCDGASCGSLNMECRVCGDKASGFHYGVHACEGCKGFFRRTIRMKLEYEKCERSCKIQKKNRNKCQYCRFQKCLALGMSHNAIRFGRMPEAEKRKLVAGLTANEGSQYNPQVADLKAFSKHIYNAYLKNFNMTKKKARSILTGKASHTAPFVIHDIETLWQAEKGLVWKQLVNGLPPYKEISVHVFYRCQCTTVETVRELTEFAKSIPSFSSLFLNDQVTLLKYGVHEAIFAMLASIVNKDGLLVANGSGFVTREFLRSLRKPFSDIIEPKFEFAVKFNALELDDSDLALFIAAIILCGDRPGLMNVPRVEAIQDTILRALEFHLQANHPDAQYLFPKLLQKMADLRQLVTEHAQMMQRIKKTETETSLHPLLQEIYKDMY
Method in brief: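 Cell-based TRANS reporter: HepG2, transient MRTU transfection, 24 h exposure. Readout = reporter mRNA (RT-PCR/CE, 6-FAM). Gain-of-signal fit vs DMSO control.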

[4] = read-out: Intercellular Adhesion Molecule 1 (ICAM1), ICAM1 (gene 3383); assay: BSK_3C_ICAM1: BioMAP Diversity Plus: 3C Assay for Intercellular Adhesion Molecule 1 (ICAM1) Biomarker Activity (AID 2283003; active = hit-call score of the fitted dose curve at least 0.9, where 1 is the maximum; inactive = score below 0.9); settings: primary human endothelial cells (HUVEC); actives raise or lower the signal
Method in brief: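 Chemicals are dosed onto primary human umbilical vein endothelium (3C system). After 24 h, ICAM-1 is measured by ELISA, and responses are fitted bidirectionally relative to DMSO.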

[5] = BSK_3C_Proliferation: Cell Proliferation Assessment in the BioMAP Diversity Plus: 3C Assay (AID 2283006; active = hit-call score of the fitted dose curve at least 0.9, where 1 is the maximum; inactive = score below 0.9;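 as to AC50: potency may reflect either rise or fall in cell number versus DMSO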); settings: primary human endothelial cells (HUVEC)
Method in brief: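 Cells (human umbilical vein endothelial, sub-confluent) receive test chemical; after 48 h they are fixed in 10% trichloroacetic acid, stained with 0.1% SRB and read at 560 nm. Activity is referenced to DMSO, fitting increases and decreases.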

[6] = biological target: Peroxisome proliferator-activated receptor gamma (Homo sapiens) (UniProt P37231); assay: ATG_PPARg_TRANS: Attagene TRANS-FACTORIAL HepG2 Assay for human Peroxisome Proliferator-activated Receptor-gamma (PPARg) (AID 2283007)
Peroxisome proliferator-activated receptor gamma (Homo sapiens), sequence (P37231 whole entry, looked up, the tested form may be a part): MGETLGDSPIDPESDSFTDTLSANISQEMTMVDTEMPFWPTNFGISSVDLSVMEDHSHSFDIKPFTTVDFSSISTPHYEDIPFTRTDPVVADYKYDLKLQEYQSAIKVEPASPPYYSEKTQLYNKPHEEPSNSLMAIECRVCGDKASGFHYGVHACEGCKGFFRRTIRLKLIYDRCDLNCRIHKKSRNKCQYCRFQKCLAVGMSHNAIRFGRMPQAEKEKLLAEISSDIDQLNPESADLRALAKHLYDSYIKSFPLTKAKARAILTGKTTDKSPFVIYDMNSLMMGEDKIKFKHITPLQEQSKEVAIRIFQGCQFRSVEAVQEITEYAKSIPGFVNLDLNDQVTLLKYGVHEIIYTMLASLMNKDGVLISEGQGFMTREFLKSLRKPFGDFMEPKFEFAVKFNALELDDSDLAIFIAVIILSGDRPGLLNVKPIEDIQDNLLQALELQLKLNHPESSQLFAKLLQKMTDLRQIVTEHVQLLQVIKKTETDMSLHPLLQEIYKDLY
Method in brief: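 After 24 h of chemical exposure, transfected HepG2 cells carrying PPARγ-Gal4 chimera reporter constructs are lysed for RNA. Reporter transcripts are measured by RT-PCR and capillary electrophoresis with fluorescent labelling, and gain of signal is fitted versus DMSO.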

[7] = biological target: Nuclear receptor subfamily 1 group I member 2 (Homo sapiens) (UniProt O75469); assay: ATG_PXR_TRANS: Attagene TRANS-FACTORIAL HepG2 Assay for human Pregnane X Receptor (PXR) (AID 2283008)
Nuclear receptor subfamily 1 group I member 2 (Homo sapiens), sequence (O75469 whole entry, looked up, the tested form may be a part): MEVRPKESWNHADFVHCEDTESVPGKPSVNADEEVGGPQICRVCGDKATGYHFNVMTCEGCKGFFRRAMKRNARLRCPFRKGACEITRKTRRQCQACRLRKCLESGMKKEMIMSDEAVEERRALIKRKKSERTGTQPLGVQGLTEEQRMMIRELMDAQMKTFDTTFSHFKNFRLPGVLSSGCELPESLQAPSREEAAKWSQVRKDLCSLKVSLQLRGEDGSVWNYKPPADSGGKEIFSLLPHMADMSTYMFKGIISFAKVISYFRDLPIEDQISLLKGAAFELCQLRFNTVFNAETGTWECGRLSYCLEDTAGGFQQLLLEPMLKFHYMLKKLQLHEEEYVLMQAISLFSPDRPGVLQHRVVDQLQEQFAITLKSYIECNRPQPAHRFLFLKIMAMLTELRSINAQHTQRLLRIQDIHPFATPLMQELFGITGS
Method in brief: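 HepG2 transfected (FuGene 6) with GAL4-UAS reporter units + PXR-Gal4 chimera; dosed 24 h. Total RNA → oligo(dT) RT → PCR → 6-FAM primer extension → HpaI cut → CE. Gain-of-signal vs DMSO.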

[8] = biological target: human Retinoic Acid Receptor beta (RARb), RARB (gene 5915) (UniProt P10826); assay: ATG_RARb_TRANS: Attagene TRANS-FACTORIAL HepG2 Assay for human Retinoic Acid Receptor beta (AID 2283004)
human Retinoic Acid Receptor beta (RARb), RARB (gene 5915), sequence (P10826 whole entry, looked up): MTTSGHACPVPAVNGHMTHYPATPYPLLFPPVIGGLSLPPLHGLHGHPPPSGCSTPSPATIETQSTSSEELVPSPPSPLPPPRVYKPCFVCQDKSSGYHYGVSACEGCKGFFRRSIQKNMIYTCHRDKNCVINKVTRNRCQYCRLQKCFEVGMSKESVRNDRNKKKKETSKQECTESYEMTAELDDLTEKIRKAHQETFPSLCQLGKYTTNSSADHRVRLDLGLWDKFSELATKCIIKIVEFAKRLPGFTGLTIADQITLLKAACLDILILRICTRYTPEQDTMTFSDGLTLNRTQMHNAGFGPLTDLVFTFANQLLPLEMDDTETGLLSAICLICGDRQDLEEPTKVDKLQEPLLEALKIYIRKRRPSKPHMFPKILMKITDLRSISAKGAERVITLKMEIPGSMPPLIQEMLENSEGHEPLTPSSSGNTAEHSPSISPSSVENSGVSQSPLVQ
Method in brief: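 Transient transfection of HepG2 with multiple reporter units → chemical dosing, 24 h → total RNA isolation → RT with oligo(dT) → reporter-specific PCR, 6-FAM primer extension, HpaI digest → capillary electrophoresis. Positive direction vs DMSO control.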

[9] = biological target: Retinoic acid receptor alpha (Homo sapiens) (UniProt P10276); assay: ATG_RARa_TRANS: Attagene TRANS-FACTORIAL HepG2 Assay for human Retinoic Acid Receptor alpha (RARa) (AID 2283005)
Retinoic acid receptor alpha (Homo sapiens), sequence (P10276 whole entry, looked up, the tested form may be a part): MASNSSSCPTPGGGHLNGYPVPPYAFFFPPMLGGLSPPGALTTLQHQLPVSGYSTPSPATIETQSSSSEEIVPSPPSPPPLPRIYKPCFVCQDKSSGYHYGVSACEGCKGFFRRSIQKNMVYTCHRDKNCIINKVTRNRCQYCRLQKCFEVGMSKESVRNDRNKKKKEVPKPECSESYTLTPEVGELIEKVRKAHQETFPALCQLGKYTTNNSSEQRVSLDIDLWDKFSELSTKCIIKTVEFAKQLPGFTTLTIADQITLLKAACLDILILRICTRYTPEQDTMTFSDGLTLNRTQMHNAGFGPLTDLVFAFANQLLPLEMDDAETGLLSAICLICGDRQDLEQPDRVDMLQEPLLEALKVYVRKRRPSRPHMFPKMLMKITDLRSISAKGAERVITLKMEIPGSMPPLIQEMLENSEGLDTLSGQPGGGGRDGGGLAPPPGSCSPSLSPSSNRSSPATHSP
Method in brief: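 Reporter transcripts, measured by RT-PCR with fluorescent labeling and capillary electrophoresis after 24 h dosing, reflect activity of an exogenous human RARa–GAL4 fusion in transiently transfected HepG2. Fitted for increase relative to DMSO.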

[10] = biological target: human Retinoic Acid Receptor gamma (RARg), RARG (gene 5916) (UniProt P13631); assay: ATG_RARg_TRANS: Attagene TRANS-FACTORIAL HepG2 Assay for human Retinoic Acid Receptor gamma (RARg) (AID 2283009);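 as to AC50: AC50 is for reporter induction above DMSO meaning RARg activation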
human Retinoic Acid Receptor gamma (RARg), RARG (gene 5916), sequence (P13631 whole entry, looked up, the tested form may be a part): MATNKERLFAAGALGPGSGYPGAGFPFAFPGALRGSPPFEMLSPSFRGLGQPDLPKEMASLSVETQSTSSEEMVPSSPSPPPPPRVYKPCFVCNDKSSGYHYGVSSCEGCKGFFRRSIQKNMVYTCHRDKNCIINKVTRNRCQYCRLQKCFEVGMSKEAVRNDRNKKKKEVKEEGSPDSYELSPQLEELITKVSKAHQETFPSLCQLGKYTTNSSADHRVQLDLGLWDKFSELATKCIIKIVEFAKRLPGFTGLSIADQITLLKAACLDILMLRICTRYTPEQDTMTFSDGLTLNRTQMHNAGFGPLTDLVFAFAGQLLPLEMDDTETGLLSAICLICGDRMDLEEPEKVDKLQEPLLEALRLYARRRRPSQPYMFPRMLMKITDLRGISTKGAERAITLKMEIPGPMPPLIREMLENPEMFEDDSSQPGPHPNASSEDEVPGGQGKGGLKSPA
Method in brief: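 TRANS format measured activity of exogenous NR-GAL4 fusion (RARg) in transfected HepG2 liver cells after 24 h dosing. Induced reporter RNA was detected by RT-PCR/capillary electrophoresis fluorescence, analysed in the positive direction against DMSO.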

Measured: AC50

NC(=O)c1c(Cl)cccc1Cl
active: [7] 0.36 µM
not listed: [8] | [9] | [10]
inactive: all other assays above

C#C[C@]1(O)CC[C@H]2[C@@H]3CCc4cc(O)ccc4[C@H]3CC[C@@]21C
inactive: [1] | [3] | [4] | [8] | [9] | [6] | [7] | [10]
active: [5] 4.5 µM | [7] 2.7 µM and 4.39 µM and 6.57 µM

CC(=O)CCC=C(C)CCC=C(C)C
active: [1] 31.5 µM | [6] 36.6 µM | [7] 4.33 µM
inactive: [2] | [4] | [5]

CCCCCCCCCC(=O)OCC
active: [1] 34.3 µM | [2] 64.9 µM | [4] 35.1 µM | [5] 20 µM | [6] 84.8 µM
inactive: [7] | [10]

CCCCOCCOCCO
inactive: [1] | [4] | [8] | [9] | [5] | [10]

Nc1ccc(N)c([N+](=O)[O-])c1
not listed: [9]
inactive: all other assays above

CC1=CC[C@@H]2C[C@H]1C2(C)C
inactive: [2]

ClCCOCCOCCCl
inactive: [2] | [3] | [8] | [9] | [6]

CC(C)CCCC(C)(C)O
inactive: [1] | [4] | [5] | [7]

CCOCC(C)O (configuration not stated)
inactive: [2] | [3]

CCOC(=O)C(=O)OCC
inactive: [2] | [3]

CCCC(O)C(CC)CO (configuration not stated)
inactive: [2] | [3]

CC(C)(C)c1ccc(S)cc1
inactive: [2] | [3] | [6] | [7]

CCCC[N+](C)(CCCC)CCCC
inactive: [2]

CCC(=O)OCC=Cc1ccccc1
active: [7] 16.7 µM
inactive: [1] | [4] | [5] | [6]

O=C(O)C1=NN(c2ccc(S(=O)(=O)O)cc2)C(=O)C1
inactive: [2] | [3] | [6]

CCCCCCCCCCCCCC(=O)OCC
inactive: [2] | [3] | [8] | [9] | [10]

CCO[Si](CC)(OCC)OCC
inactive: [2] | [3] | [8]
active: [7] 2.84 µM

O=S(=O)(O)C(F)(F)C(F)(F)OC(F)(F)C(F)(F)F
inactive: [1] | [4] | [5]

CCCO[Si](OCCC)(OCCC)OCCC
inactive: [1] | [4] | [5] | [6] | [7]

CC(=O)Oc1c(C)c(C)c2c(c1C)CC[C@@](C)(CCC[C@H](C)CCC[C@H](C)CCCC(C)C)O2
inactive: [2] | [3] | [8] | [9] | [6] | [7]

NC(N)=NC(N)=NCCc1ccccc1
inactive: [2] | [3] | [9] | [6] | [7] | [10]

CC=CC(=O)C1=C(C)C=CCC1(C)C
inactive: [1] | [4] | [5] | [6] | [7]

O=C(O)C(F)(F)OC(F)(F)C(F)(F)OC(F)(F)C(F)(F)C(F)(F)C(F)(F)F
inactive: [1] | [4]
active: [5] 54.5 µM and 48.8 µM

CCCCOCCOCCOCCO
inactive: [2] | [3] | [8] | [6]

O=c1cc[nH]cc1
inactive: [2] | [3]

O=S1(=O)CC=CC1
inactive: [2] | [3]

CC1(C)[C@H](C=C(Cl)Cl)[C@H]1C(=O)OCc1cccc(Oc2ccccc2)c1
active: [7] 1.99 µM
inactive: [1] | [4] | [5]

CCCCC1CCCCC(=O)O1 (configuration not stated)
active: [6] 47.4 µM
inactive: [2] | [3] | [9] | [7] | [10]

C=C1CC/C=C(\C)CC[C@@H]2[C@@H]1CC2(C)C
inactive: [6]
active: [1] 28.8 µM | [4] 35 µM | [5] 30 µM | [7] 19.8 µM

CC(C)Cc1ccccc1
inactive: [2] | [3] | [8] | [9] | [7]

Cc1cc(O)c2c(c1)C(=O)c1cc(O)cc(O)c1C2=O
inactive: [3] | [8] | [9] | [10]
active: [2] 27.5 µM | [6] 9.51 µM | [7] 6.34 µM

CN1CCc2cccc3c2[C@H]1Cc1ccc(O)c(O)c1-3
active: [6] 12 µM | [10] 0.775 µM
inactive: [2] | [3] | [8] | [9] | [7]

c1ccc(OCCOc2ccccc2)cc1
inactive: [1] | [4] | [5] | [7]

N#CCCCC(C#N)CCC#N (configuration not stated)
inactive: [2] | [3] | [8] | [7] | [10]

C/C=C(\C)C(=O)OC/C=C(\C)CCC=C(C)C
inactive: [2] | [3] | [7]
active: [6] 12.3 µM

CCCCCC#CC(=O)OC
inactive: [2] | [3] | [7]
active: [6] 12.9 µM

CC(=N[Si](C)(C)C)O[Si](C)(C)C
inactive: [2] | [3]

CCCCCCCCCCCCOCCOS(=O)(=O)O
inactive: [3] | [7]
active: [2] 9.73 µM | [6] 18.7 µM

CC(=O)c1cccnc1
inactive: [2]
